# HP1b binding inh: blocks HP1-beta chromodomain binding to methylated histone tails | P83916 | AlphaScreen HP1-beta / biotin-H3K9me3 peptide binding | Potency, µM (series often up to 114 µM), for the others: top-dose activity change, negative = inhibition, actives largely listed as inhibitors | actives 0.56% (n = 390,000); further: potency means the concentration at half of the fitted maximal effect; nearly all actives have a fitted effect of over 70% in size
# Target sequence (P83916 whole entry, looked up): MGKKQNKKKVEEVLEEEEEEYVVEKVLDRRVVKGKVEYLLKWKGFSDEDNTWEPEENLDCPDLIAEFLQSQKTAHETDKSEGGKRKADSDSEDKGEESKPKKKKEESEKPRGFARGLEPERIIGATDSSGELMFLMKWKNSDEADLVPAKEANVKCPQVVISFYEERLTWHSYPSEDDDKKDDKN
#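 AlphaScreen: HP1-beta (50 nM) preformed 30 min with biotin-H3(1-18)K9me3 peptide (50 nM) in PBS pH 7.4, 0.01% Tween-20. Compound added for 30 min at RT, then streptavidin donor/nickel chelate acceptor beads (10 ug/mL) for 30 min.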
# Six1-Eya2 inh: inhibitors of human Six1/Eya2 interaction; AlphaScreen GST-Six1/His-Eya2 binding, biochemical; stronger effect = lower value; Q15475+O00167; actives 0.56% (n = 360,000); activity change, % (no concentration beside the values); in the data active means activity change below about -65%; inconclusive means mostly about -30% to -63%; further: on the % scale 0 is the no-effect control and ±100 the full control effect
#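 Homogeneous AlphaScreen proximity assay pairing GST-Six1 with His-tagged Eya2 (added as 5X mix: 250 nM and 500 nM) in 50 mM Tris pH 8.0, 300 mM NaCl, 1 mM TCEP. Glutathione donor and nickel acceptor beads; 1 h, 37 °C, dark.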
# G9a inh: blocks human histone lysine methyltransferase G9a | Q96KQ7 | G9a H3K9 monomethylation, AlphaScreen, 2 h | Potency, µM (titrated, usually from 102 µM), inactives show top-dose activity, negative = inhibition, most hits filed as inhibitors | actives 8.8% (n = 350,000); further: potency means the concentration at half of the fitted maximal effect; on the % scale 0 is the no-effect control and ±100 the full control effect; nearly all actives have a fitted effect of over 75% in size
# Target sequence (Q96KQ7 913-1193 limits assumed): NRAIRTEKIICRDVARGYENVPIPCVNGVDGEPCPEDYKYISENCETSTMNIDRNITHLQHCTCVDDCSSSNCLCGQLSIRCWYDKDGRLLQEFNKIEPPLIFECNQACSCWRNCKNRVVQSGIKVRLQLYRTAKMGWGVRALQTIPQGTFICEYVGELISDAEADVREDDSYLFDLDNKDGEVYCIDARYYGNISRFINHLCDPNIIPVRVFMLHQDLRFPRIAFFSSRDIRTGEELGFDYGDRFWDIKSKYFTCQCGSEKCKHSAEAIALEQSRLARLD
#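 Chemiluminescent proximity detection of H3K9 monomethylation, read after 10 min bead incubation in the dark. Reaction: 20 nM G9a, 500 nM biotin-H3K9 peptide, 20 uM SAM cofactor, 2 h, room temperature, following 15 min enzyme-compound preincubation.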
# CtBP-E1A blk: inhibitors of CtBP/E1A interaction | AlphaScreen GST-E1A/His-CtBP binding, 1536-well; stronger effect = lower value | activity change, % (test concentration not listed) | actives 0.49% (n = 340,000) | AID 651724; in the data active means activity change below about -65%; inconclusive means mostly about -30% to -63%; further: on the % scale 0 is the no-effect control and ±100 the full control effect
#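 Protein mix (5X: 125 nM each GST-E1A, His-CtBP) was incubated with pinned compound 2 h at 37 deg C in dark, in 50 mM Tris pH 8.0 buffer with 300 mM NaCl. Glutathione donor and nickel acceptor beads followed; AlphaScreen signal read after 1 h.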
# BAZ2B block: BAZ2B (human) inhibition; actives 4.4% (n = 360,000); AlphaScreen BAZ2B-H3K14Ac peptide displacement; Q9UIF8; Potency, µM (titrated, usually from 114 µM), inactives show at the top dose activity change, negative = inhibition, most hits filed as inhibitors; AID 504333; further: potency means the concentration at half of the fitted maximal effect; on the % scale 0 is the no-effect control and ±100 the full control effect; nearly all actives have a fitted effect of over 60% in size
#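 BAZ2B 50 nM plus b-H3(5-23)K14Ac 50 nM, PBS pH 7.4/0.01% Tween-20, 30 min RT; compound added (max 110 uM), 30 min RT; streptavidin donor/Ni-chelate acceptor beads 10 ug/mL final, 20 min dark; AlphaScreen read.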
# JMJD2A Tudor: JMJD2A Tudor domain (human) inhibition | O75164 | AlphaScreen JMJD2A-Tudor / H3K4me3 peptide binding | Potency, µM (highest dose often 114 µM), inactives show at the top dose activity change, negative = inhibition, hits mostly inhibitors | actives 4.4% (n = 390,000) | AID 504339; further: potency means the concentration at half of the fitted maximal effect; on the % scale 0 is the no-effect control and ±100 the full control effect; nearly all actives have a fitted effect of over 50% in size
# Starred values were filed as active, the others as inactive; ? = inconclusive; . = no result given; [ ] = remark or other dose. An excerpt weighted towards active compounds, which were near 10% of everything screened. Unless noted, the call rests on the fitted dose curve; in most records, active means well fitted inhibition curve with a large enough effect; inconclusive means small, poorly fitted or top-dose-only effect; inactive means no such curve, though single readings can be large or run the other way.
SMILES,HP1b binding inh,Six1-Eya2 inh,G9a inh,CtBP-E1A blk,BAZ2B block,JMJD2A Tudor
C=CCN1CCN(c2nc3ccccc3nc2C#N)CC1,.,.,26%[59 µM],.,.,.
COc1ccc(C2Nc3ccccc3C(=O)N2CCc2ccccc2)cc1COc1ccc(NC(C)=O)cc1 (stereo not given),.,.,.,.,.,-30%
CC1(C)CC(=O)C(C(C2=C(O)CC(C)(C)CC2=O)c2ccc(O)c([N+](=O)[O-])c2)=C(O)C1,20%,-7,35µM*,-3,-32%,-8%
Cn1c(NC(=O)/C=C/c2ccco2)cc(=O)n(C)c1=O,33%,-24,?,-12,-2%,-5%
CC(=O)c1cccc(NC(=O)CCc2c(C)nc3c(c(C)nn3-c3ccccc3)c2C)c1,36%,.,4%[59 µM],.,-1%,-6%
CC1CCN(S(=O)(=O)c2ccc3nc(N4CCN(c5ccc(F)cc5)CC4)ccc3c2)CC1,44%,.,-3%[59 µM],.,-1%,9%
CC1(C)COC(c2cccc(C3=NC(C)(C)CO3)n2)=N1,6%,2,-6%[59 µM],-1,-38%,20µM*
Nn1c(SCC(=O)Nc2ccc(S(N)(=O)=O)cc2)nnc1-c1ccco1,28%,0,-2%,5,-13%,-8%
Cc1ccc(Sc2c(C)nn(C(C)(C)C)c2OC(=O)CC(C)C)cc1,93%,.,82%[59 µM],.,84%,70%
C=C(C)C(=O)Oc1ccc(N2C(=O)CCC2=O)cc1,22%,-10,.,-14,1%,2%
Cc1cc(C)nc(-n2nc(C)c3c(=O)[nH]c(C(F)(F)F)nc32)n1,10%,-8,-41%[59 µM],0,-5%,79µM*
CN(C)CCCNC(=O)c1ccc(/C=N/O)nc1,-31%,?,-5%,?,10%,1.4µM*
CCC1CC(/C(C)=N/NC(N)=O)OC1=O (stereo not given),16%,2,-10%[59 µM],5,-13%,-6%
Cn1cccc1CC(=O)N/N=C/c1ccc(Cl)cc1,11%,7,.,18,?,-21%
CC(=O)Nc1sc(N/N=C/c2ccccc2)nc1-c1ccc(C)cc1,?,-1,16µM*,-4,?,?
CCOC(=O)c1[nH]c2ccccc2c1NC(=S)Nc1cccc(C)c1,-13%,-2,40µM*,-15,?,?
Cc1ccccc1SCC(=O)Nc1ccc(N2CCOCC2)cc1,-4%,-1,-6%[59 µM],-1,-37%,-32%
CCCCNC(=O)C(NC(=O)c1ccc2ccccc2c1)C(=O)c1ccccc1 (stereo not given),.,-3,.,8,.,.
N#CCCN1CCN(C(=S)c2ccc(-c3ccc(Cl)c(Cl)c3)o2)CC1,?,?,?,?,.,50µM*
CCc1ccc(C2c3[nH]c4ccccc4c3CCN2C(=O)c2cc(C)nn2C)cc1 (stereo not given),-9%,-18,16µM*,-27,?,?
O=C(Nc1ccc(Nc2ccncc2)cc1)c1ccc([N+](=O)[O-])cc1,24%,-6,-27%,.,-16%,-16%
C=CCNC(=S)N1CCN(Cc2ccc3c(c2)OCO3)CC1,?,2,-6%[0.501 µM],.,50µM*,14µM*
CC(=O)c1ccc(NC(=O)Cn2c(=O)oc3cc(S(=O)(=O)N4CCCCC4)ccc32)cc1,35%,.,7%[59 µM],.,5%,-3%
CCOC(=O)c1nc(N/N=C/c2ccccc2)sc1Br,9%,-4,45µM*,-7,-30%,-19%
CN(Cc1ccccc1)C(=O)C(=O)c1c[nH]c2ccccc12,.,4,.,2,.,.
CN1CCN(C(=O)CCN2C(=O)c3ccccc3S2(=O)=O)CC1,19%,5,8%[59 µM],-26,-3%,-2%
CN1\C(=C/C=C/C=C/C=[N+](C)C)C(C)(C)c2ccccc21,?,?,11µM*,.,11µM*,50µM*

# Source: PubChem BioAssay
